Test results from PubChem BioAssay AID1868 (National Center for Advancing Translational Sciences (NCATS), 2009).
The campaign covered roughly 270,000 compounds. About 20 (0.007%) were called active. Calls follow the shape of the dose curve; as a rule, active = well fitted inhibition curve with a large enough effect; inconclusive = small, poorly fitted or top-dose-only effect, or effect the other way; inactive = flat fitted curve, though single readings scatter. The list is a sample of the results.

biological target: Galactokinase (Homo sapiens) (UniProt P51570); experiment: qHTS Assay for Inhibitors of Human Galactokinase (GALK); conditions: Purified GALK, Kinase-Glo residual ATP luminescence; series mostly up to 57.5 µM; activity change, negative = inhibition: at the top concentration
Excerpt: NIH Molecular Libraries Probe Production Centers Network [MLPCN] NIH Chemical Genomics Center [NCGC] MLPCN Grant: R03 MH085689-01 Assay Submitter (PI): Kent Lai (University of Utah School of Medicine, 50 N Mario Capecchi Drive, Salt Lake City, UT 84132) NCGC Assay Overview: Inherited deficiency of galactose-1-phosphate uridyltransferase (GALT) can result in a potentially lethal disorder called Classic Galactosemia (OMIM 230400). Several lines of evidence indicate that an elevated level of galactose-1-phosphate (gal-1-p), the product of galactokinase (GALK), is a major, if not sole, pathogenic mechanism in patients with classic galactosemia. Therefore, finding inhibitors of GALK is a potential novel therapy for this inherent metabolic disease and is the long term goal of this project. GALK (provided by the assay submitter) was assayed using ATP and D-(+)-Galactose (Sigma-Aldrich cat# G0750) as substrates. Promega Kinase-Glo Plus (cat# V3774) technology was used to detect the residual ATP following kinetic reaction. Briefly, the Kinase-Glo Plus contains Ultra-Glo [2] luciferase and D-luciferin which generates a bioluminescence signal from the remaining ATP.
NCGC Assay Protocol Summary: Three uL/well of ATP-buffer solution (35 uM ATP, 20mM HEPES pH8.0, 5 mM MgCl2, 60 mM NaCl, 1 mM DTT, 0.01% BSA final concentration) was dispensed into 1536-well, assay plates (Greiner, solid white medium-binding plates) with Aurora Discovery BioRAPTR Flying Reagent Dispenser (FRD; Beckton-Dickenson). Compound solution (23 nL) was transferred to the assay plate using the Kalypsys 1536-pin tool. One uL/well GALK-galactose solution (5 nM GALK, 100 uM galactose, 20 mM HEPES pH8.0, 5 mM MgCl2, 60 mM NaCl, 1 mM DTT, 0.01% BSA final concentration) was then added using the FRD yielding a total kinase reaction volume of 4 uL/ well. After 1 hour of room temperature incubation, 4 uL Kinase-Glo Plus reagent was added for a final assay volume of 8 uL/ well. Luminescence was detected with the ViewLux plate reader (Perkin Elmer, Waltham, MA) after 10 min incubation using a 1 sec exposure time and 2x binning.
% is scaled to controls: 0 for no effect and ±100 for the full control effect.

Sequence of Galactokinase (Homo sapiens) (P51570 whole entry, looked up): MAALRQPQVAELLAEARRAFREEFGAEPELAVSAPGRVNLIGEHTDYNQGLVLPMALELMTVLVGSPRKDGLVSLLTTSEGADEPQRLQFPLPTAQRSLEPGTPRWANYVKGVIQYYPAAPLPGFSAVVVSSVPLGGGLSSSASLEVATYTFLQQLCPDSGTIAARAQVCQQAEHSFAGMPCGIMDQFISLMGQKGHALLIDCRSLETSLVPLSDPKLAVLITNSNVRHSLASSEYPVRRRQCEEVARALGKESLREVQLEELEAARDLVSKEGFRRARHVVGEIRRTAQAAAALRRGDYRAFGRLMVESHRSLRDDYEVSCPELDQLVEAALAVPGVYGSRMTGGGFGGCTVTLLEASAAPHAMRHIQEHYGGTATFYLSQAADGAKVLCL

Activity change, negative = inhibition, inactive:
CCOC(=O)C(Cc1ccc(N)cc1)N1C(=O)c2ccccc2C1=O (stereo unspecified) -2.49%
COc1ccccc1N1CCN(/N=C/c2ccc(O)cc2O)CC1 0.0195%
CC(=O)N[C@@H](C)C(=O)N1CCC(n2nccc2NC(=O)CCCc2ccccc2)CC1 -8.5%
COc1ccc(C(=O)NCCSc2ccccc2C)cc1 2.87%
CCOCc1nnc(NC(=O)CCS(=O)(=O)Cc2ccccc2)s1 17.2%
CCC(=O)Nc1ccc(-c2ccc(N3CCCCC3)nn2)cc1 6.79%
COc1ccc(-c2csc3ncnc(N4CCN(S(=O)(=O)c5ccccc5C#N)CC4)c23)cc1 -1.81%
CC(=O)Nc1ccc(S(=O)(=O)Nc2cc(C)cn(Cc3ccc(C)cc3)c2=O)cc1 -2.01%
COc1ccc(CN2CCCC(N3CCc4ccccc4C3)C2)c(O)c1 (stereo unspecified) 3.61%
CC1CCN(S(=O)(=O)c2ccc3c(c2)n(C)c(=O)n3C)CC1 1.48%
Cc1ccccc1Nc1nc(-c2cccnc2)cs1 4.19%
CC1=NN(C(N)=S)C(=O)C1N=Nc1cc(Cl)ccc1Cl (stereo unspecified) -1.93%
CC(C)(C)c1ccc(SCCc2ccncc2)cc1 2.38%
O=C(/C=C/c1ccc([N+](=O)[O-])o1)NNC(=O)c1ccc(F)cc1 4.88%
CC(C)(C)C(=O)NC1CC2CCCC(C1)N2C(=O)Nc1ccccc1F (stereo unspecified) -7.57%
Cc1cc(C)c2nc(N(CCN(C)C)C(=O)/C=C/c3cccs3)sc2c1 0.912%
COc1ccc(C(=O)O/N=C(\N)c2ccccn2)cc1[N+](=O)[O-] 4.35%
CS(=O)(=O)N1CCN(C(=O)CSc2ccccc2)CC1 1.25%
CCC(C)c1ccc(NC(=S)N2CCCC2)cc1 (stereo unspecified) -5.24%
O=C(CN1CCN(c2cccc(Cl)c2)CC1)Nc1ccc(S(=O)(=O)N2CCOCC2)cc1 6.53%
CCc1ccccc1NC(=O)c1ccc2snnc2c1 3.35%
CN(c1ccc(O)cc1)c1nc(-c2cccnc2)cs1 4.72%
Cc1ccc(C(=O)Nc2nnc(C3=COCCO3)o2)cc1C 1.42%
CCN1CCN(c2sc(S(C)(=O)=O)nc2S(=O)(=O)c2ccc(Cl)cc2)CC1 -4.5%
Cc1cccc(Nc2nc(-c3ccccc3)cs2)n1 -8.33%
COc1ccc(/C=C(\C#N)c2c[nH]c3ccccc23)cc1 -9.3%
COc1ccc(CCc2nc(-c3cccs3)no2)cc1 8.36%
O=C(Nc1ncc([N+](=O)[O-])s1)C1COc2ccccc2O1 (stereo unspecified) -1.73%
COCCN1C(=O)N(c2ccc(Cl)cc2)C(=O)C1CC(=O)Nc1cc(OC)cc(OC)c1 (stereo unspecified) -3.36%
Cc1c(C)n(Cc2ccc(Cl)cc2)c2ccc(C(=O)NCCCN3CCOCC3)cc12 0.0996%
Cc1cccc2sc(N(CCCN(C)C)C(=O)CCS(=O)(=O)c3ccccc3)nc12 -3.45%
